Measurements from PubChem BioAssay AID372 (MTDP, 2006).
Values joined by “and” are separate entries in the source; they are usually repeats but may differ in a detail not shown here. Equal values may be shown once. Screen size: about 100,000 compounds; about 770 (0.77%) were called active. The full list was thinned out, with actives kept by preference. A number with no mark means an inactive call. No stated cut-off is given here; in the data, active means inhibition above about 50%; inactive means the rest.

What follows are compounds tested against Gag-Pol polyprotein (Human immunodeficiency virus type 1 group M subtype B (isolate HXB2)) (UniProt P04585) (assay: RNase H inhibition, HIV 1 Gag Pol polyprotein, FRET biochemical assay, screening (AID 372)). Details: HIV-1 RT RNase H, FRET RNA/DNA substrate fluorescence; at 10 µM; stronger effect = higher value.

SMILES | inhibition
O=c1c(N=Nc2ccc(Br)cc2)c(O)n(-c2ccccc2)c(=O)n1-c1ccccc1 | 17%
CCOC(=O)N1CCN(C(=O)c2ccc(N(Cc3ccc(Cl)cc3)S(C)(=O)=O)cc2)CC1 | 3%
Cc1ccc(NC(=O)c2ccc(Cl)c(Cl)c2)c([N+](=O)[O-])c1 | 1%
O=c1oc2ccccc2cc1-c1nn(-c2ccccc2)cc1/C=N/O | 21%
S=C(NCCc1ccccc1)Nc1ccc(Cl)cc1Cl | 46%
COc1ccc(OC)c(C(=O)N/N=C/c2ccccn2)c1 | 3%
COc1ccc(-n2nc3ccc(NC(=O)COc4ccccc4Cl)cc3n2)cc1 | 32%
CCCOc1cccc(/C=C2\N=C(c3ccc(F)cc3)OC2=O)c1 | 11%
Cc1cccc(N2CCN(CN3C(=O)/C(=C/c4ccc(C)o4)SC3=S)CC2)c1 | 2%
COc1ccc(C)cc1NC(=O)COc1cccc2ccccc12 | 21%
COc1ccc(C(=O)NC(=S)Nc2ccc3oc(-c4cccc(F)c4)nc3c2)cc1OC | 7%
O=C(N/N=C/c1cccc(Cl)c1Cl)c1ccc(O)cc1 | 0%
Cc1nnc(Nc2ccc3c(c2)ncn3C)c2ccccc12 | 0%
O=C(COc1ccccc1Cl)Nc1cccc(S(=O)(=O)c2cccc(NC(=O)COc3ccccc3Cl)c2)c1 | 54% (active)
Cc1nnc(N/N=C/c2cccc([N+](=O)[O-])c2)[nH]c1=O | 8%
O=C(Nc1sc2c(c1C(=O)Nc1ccccc1)CCCCC2)c1ccc([N+](=O)[O-])cc1 | 27%
CC(C)(C)c1cc(CCC(=O)NCCN2C(=O)c3ccccc3C2=O)cc(C(C)(C)C)c1O | 2%
CCC(Oc1ccccc1)C(=O)Nc1cc(Cl)ccc1Cl (centres undefined) | 40%
Cc1cc([N+](=O)[O-])ccc1-c1ccc(C(=O)Nc2ccc(I)cc2Cl)o1 | 24%
CCOC(=O)C1=C(O)/C(=C/c2cc(OC)c(O)c(OC)c2)SC1=Nc1ccccc1 | 13%
COc1ccc(Cl)cc1C(=O)Nc1cccc(C)n1 | 0%
CC(=O)N1c2ccccc2NC2=C(C(=O)CC(c3ccccc3)C2)C1c1cccnc1 (centres undefined) | 7%
COc1ccc(-n2nc3cc(C)c(NC(=O)COc4ccc([N+](=O)[O-])cc4)cc3n2)cc1 | 6%
CS(=O)(=O)N(CC(=O)N1CCCC1)c1cccc(Cl)c1 | 6%

SMILES | inhibition
O=C(N/N=C/c1ccc(O)cc1)c1ccc([N+](=O)[O-])cc1 | 0%
Cc1ccc(C)n1-c1ccc(C(=O)O)c(O)c1 | 99% (active)
O=S(=O)(c1ccc(-c2csc(Nc3ccc4c(c3)OCO4)n2)cc1)N1CCOCC1 | 8%
N#C/C(=C\c1ccc(OC(=O)c2ccc(Br)cc2)cc1)C(=O)Nc1cccc(Cl)c1 | 55% (active)
COC(=O)C1=C(C)N(Cc2cccnc2)C(=O)/C1=C\c1ccc(Br)cc1 | 14%
O=C(Nc1ccccc1Cl)c1ccc(N2C(=O)c3ccccc3C2=O)cc1 | 16%
NC1=NC(=O)/C(=C/c2cccc(OS(=O)(=O)c3ccc4ccccc4c3)c2)S1 | 50% (active)
COc1ccc(C(=O)NC(=S)Nc2cc(-c3nc4ccccc4s3)ccc2C)cc1 | 1%
N#C/C(=C\Nc1ccc(S(=O)(=O)Nc2nccs2)cc1)c1nc(-c2ccc(-c3ccccc3)cc2)cs1 | 16%
Cc1cc([N+](=O)[O-])ccc1-c1ccc(/C=C2/C(=O)NC(=O)N(Cc3ccco3)C2=O)o1 | 25%
Oc1c(Br)cc(/C=N/Nc2nnc3c(n2)[nH]c2ccccc23)c(O)c1Br | 12%
COc1ccccc1C1NC(=S)NC(C)=C1C(C)=O (centres undefined) | 5%
O=C(COc1ccc(Br)cc1)Nc1cccc(-c2nc3cc(Cl)ccc3o2)c1 | 12%
Cc1cc(C)c2oc(-c3ccc(C)c(NC(=O)COc4cccc(C)c4C)c3)nc2c1 | 0%
NC1=NC(=O)/C(=C/c2cc(Br)ccc2OCc2ccccc2)S1 | 9%
Cc1ccc2oc(-c3ccc(NC(=O)c4ccc(Br)cc4)cc3)nc2c1 | 55% (active)
COc1cc(OC)cc(C(=O)N2CCN(c3ccc([N+](=O)[O-])cc3Cl)CC2)c1 | 9%
O=C(N/N=C/c1ccc(O)cc1O)c1cc(Br)cc(Br)c1O | 12%
CCN(CC)CCOc1c(C)cc(Cl)cc1Cl | 0%
COC(=O)CSc1nc(N)c(C#N)c(-c2ccc(O)cc2)c1C#N | 2%
COc1ccc(/C=C2\SC(=NCc3ccccc3)N(Cc3ccccc3)C2=O)cc1OC | 54% (active)
Cc1oc2c(O)c(O)ccc2c(=O)c1-c1ccccc1Cl | 52% (active)
CCOC(=O)C1=C(C)N=c2s/c(=C\c3ccc(-c4ccc(C)c([N+](=O)[O-])c4)o3)c(=O)n2C1c1ccc(OC)cc1 (centres undefined) | 21%
Cc1ccc(NC(=O)CC2SC(=Nc3ccccc3)N(c3ccccc3)C2=O)cc1 (centres undefined) | 5%

SMILES | inhibition
O=C1NC(=O)N(Cc2ccco2)C(=O)/C1=C\c1cn(Cc2ccc(Cl)cc2)c2ccccc12 | 37%
O=C1NC(=S)N(c2ccc(Br)cc2)C(=O)/C1=C/C=C/c1ccco1 | 16%
CCC(C(=O)N1c2ccccc2C(C)=CC1(C)C)c1ccccc1 (centres undefined) | 50% (active)
Cc1cc(=O)oc2c(C)c3occ(-c4ccccc4)c3cc12 | 31%
CCOc1ccc(C(=O)Nc2ccc3oc(-c4ccc(CC)cc4)nc3c2)cc1[N+](=O)[O-] | 16%
COc1cc2ccccc2cc1C(=O)Nc1ccc(C)c(NC(=O)c2cc3ccccc3cc2OC)c1 | 28%
COC(=O)CCc1cc(C(C)(C)C)c(O)c(C(C)(C)C)c1 | 0%
O=C(Nc1ccc2oc(-c3cccc(Cl)c3)nc2c1)c1sc2ccccc2c1Cl | 20%
Clc1ccc(Oc2cccc(CN3CCN(c4ccccc4)CC3)c2)cc1 | 17%
CCOC(=O)C(=Cc1ccc(OCc2ccc([N+](=O)[O-])cc2)c(OC)c1)C(=O)OCC | 59% (active)
Cc1ccc2oc(-c3ccc(NC(=O)/C=C/c4ccccc4)cc3O)nc2c1 | 22%
Cc1cccc(C2=N/C(=C/c3ccc([N+](=O)[O-])cc3)C(=O)N2c2ccc(O)cc2)c1 | 44%
c1ccc(CN2CCN(Cc3ccncc3)CC2)nc1 | 3%
CC(C)=C1C2CCC1C(C(=O)NCc1ccccc1)C2C(=O)O (centres undefined) | 0%
O=C(Nc1ccc([N+](=O)[O-])cc1)c1ccc(-c2ccc(Cl)c(Cl)c2)o1 | 50% (active)
COc1ccc(C(=O)Nc2cccc(-c3nc4cc(C)c(C)cc4o3)c2)cc1[N+](=O)[O-] | 52% (active)
COc1cc(C2C(C(=O)/C=C/c3ccccc3)=C(O)C(=O)N2c2ccccn2)ccc1O (centres undefined) | 6%
COc1ccc(N/C(C)=C/C(=O)ONC(=O)c2ccccc2)cc1 | 5%
COc1ccc(N(CC(=O)NCCSCc2ccc(Cl)cc2)S(C)(=O)=O)cc1Cl | 38%
Cc1cc([N+](=O)[O-])ccc1-n1c(C)cc(/C=C2/C(=O)NC(=O)N(Cc3ccco3)C2=O)c1C | 50% (active)
Cc1ccccc1C(=O)Nc1ccc2c(c1)C(=O)c1ccccc1C2=O | 18%
C/C(=N\N1CCN(Cc2cccc3ccccc23)CC1)c1cccs1 | 19%
O=C(NNC(=O)c1sc2ccccc2c1Cl)Nc1ccc(Cl)cc1 | 14%
Cc1ccc2nc(-c3ccc(NC(=S)NC(=O)c4ccccc4)cc3)sc2c1 | 6%

SMILES | inhibition
CCOc1ccc(N2C(=O)/C(=C/c3cc(Br)c(O)c(OC)c3)C(=O)NC2=S)cc1 | 11%
CCCSc1nc2ccccc2c(=O)n1CC1CCCCC1 | 1%
O=C1CC(c2ccccc2)CC(O)=C1C=NCCN1CCNCC1 (centres undefined) | 0%
N=C1/C(=C/c2ccc(-c3ccccc3Cl)o2)C(=O)N=C2SC(c3ccccc3)=NN12 | 56% (active)
COc1cc(/C=C2\C(=O)N(c3nc(-c4ccc(Cl)cc4)cs3)N=C2C)cc(OC)c1OC | 45%
Cc1ccc(O)c(/C=N/n2c(-c3ccccc3)n[nH]c2=S)c1 | 13%
N/C(=C\C(=O)c1ccccc1O)C(F)(F)F | 8%
Cc1cc(=O)[nH]c(SCC(=O)c2ccc(Br)cc2)n1 | 4% and 9%
CCOC(=O)C1=C(C)N(C)C(=O)NC1c1ccc2c(c1)OCO2 (centres undefined) | 7%
CC1=C(C(=O)OCCc2ccccc2)C(c2ccc(Cl)c([N+](=O)[O-])c2)C2=C(CCCC2=O)N1 (centres undefined) | 2%
CCOc1ccc(-n2sc3c(c2=S)-c2cc(C)ccc2N(Cc2ccccc2)C3(C)C)cc1 | 32%
Cc1ccc2nc(-c3ccc(C)c(NC(=O)/C=C/c4cccc([N+](=O)[O-])c4)c3)oc2c1 | 40%
COc1ccc(C(=O)CSc2nc3sc(C)c(C)c3c(=O)[nH]2)cc1C | 44%
CC(=O)c1cccc(NC(=O)CC2S/C(=N\N=C(/C)C(C)(C)C)NC2=O)c1 (centres undefined) | 7%
O=C(O)c1cccc(N2C(=O)c3ccc4c5c(ccc(c35)C2=O)CC4)c1 | 56% (active)
COc1ccc(-n2nc3cc(C)c(NC(=O)c4ccc([N+](=O)[O-])cc4)cc3n2)cc1 | 10%
CC(C)(C)C1=CC(C(C)(C)C)=C(Cl)C(=O)C1=O | 69% (active)
O=[N+]([O-])c1ccccc1S(=O)(=O)NCCSc1ccccc1 | 33%
Cc1c(OCC(N)=O)ccc2c1oc(=O)c1ccccc12 | 47%
O=C(/C=C\c1ccc([N+](=O)[O-])cc1)Nc1ccc(N2CCOCC2)cc1 | 7%
COc1ccc2oc(=O)c(-c3csc(NC(=O)/C=C\C(=O)O)n3)cc2c1 | 3%
CN1CCN(S(=O)(=O)c2ccc([N+](=O)[O-])cc2)CC1 | 0%
